DT40 TDP1 CPT: growth inhibition of DT40 Tdp1-/-;hTDP1 cells with camptothecin (screen for TDP1 inhibitors). hit rate 12% among 420,000. chicken DT40 Tdp1-/-;hTDP1 cells + 20 nM CPT, ATP luminescence, 48 h. Potency, µM (titrated, usually from 46.2 µM), for inactives: top-dose activity change, negative = growth inhibition, most hits filed as inhibitors; further: nearly all actives have a fitted effect of over 55% in size
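Chicken DT40 Tdp1-/- cells stably complemented with human TDP1 were seeded at 400 cells/well in medium containing 20 nM camptothecin, exposed to pin-transferred compounds, and grown at 37 °C for at least 48 hr. Viability was read as ATP luminescence.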
KB-V1 cytotox: KB-V1 MDR subline cytotoxicity; KB-V1 MDR cells viability, CellTiter-Glo, 72 h; Potency, µM (titrated, usually from 46.1 µM), actives largely listed as cytotoxic; hit rate 3.4% among 400,000; further: nearly all actives have a fitted effect of over 60% in size
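Following 72 h at 37 degrees C with compound, KB-V1 cell viability was read by CellTiter-Glo luminescence, medium being phenol-red-free DMEM plus 10% FBS; concentration-response parameters came from normalized, curve-fitted qHTS data.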
KB-3-1 cytotox: kills parental KB-3-1 adenocarcinoma cells | KB-3-1 viability, CellTiter-Glo ATP luminescence, 72 h | Potency, µM (series often up to 46.1 µM), most hits filed as cytotoxic | hit rate 1.4% among 400,000; further: nearly all actives have a fitted effect of over 60% in size
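Parental KB-3-1 adenocarcinoma cells in phenol-red-free DMEM with 10% FBS were pin-treated with compounds at several concentrations, incubated 72 h at 37 °C, and viability read by CellTiter-Glo luminescence; concentration-effect curves were fitted after normalization.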
HT1080NT lethal: kills 2HG-producing HT-1080-NT fibrosarcoma cells; hit rate 1.6% among 360,000; Potency, µM (highest dose often 46.1 µM), for the others: at the top dose activity, negative = less viability, actives largely listed as cytotoxic; AID 686970; HT-1080-NT fibrosarcoma viability, CellTiter-Glo ATP luminescence, 48 h;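 further: NT is the 2HG producing partner of a matched IDH1 knockdown line; 0% = DMSO-treated cells and -100% = media-only wells without cells; nearly all actives have a fitted effect of over 55% in size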
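Compounds were tested in concentration-response format on HT-1080-NT cells for 48 hours at 37 degrees C. Cell viability came from CellTiter-Glo luminescence; curves were classified by r2, response magnitude and activity.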
HT1080 IDH1KD tx: toxicity to HT-1080 IDH1 knockdown cells (counter line); hit rate 2% among 360,000; Potency, µM (top dose mostly 46.1 µM), without a hit: at the top dose activity, negative = toxicity, most hits filed as cytotoxic; AID 686971; HT-1080 IDH1 knockdown viability, ATP luminescence, 48 h;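 further: 0% = DMSO wells and -100% = cell-free medium wells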
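Using the IDH1-knockdown HT-1080 line run in the same batch and compound series as the NT line, viability after 48 h at 37 °C was determined by CellTiter-Glo luminescence and expressed as % activity.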
DT40 TDP1 no CPT: qHTS for Inhibitors of human tyrosyl-DNA phosphodiesterase 1 (TDP1): qHTS in cells in absence of CPT; DT40 Tdp1-/- hTDP1 cells, no CPT, ATP luminescence, 48 h; Potency, µM (highest dose often 46.2 µM), for the others: at the highest dose activity change, negative = growth inhibition, actives largely listed as inhibitors; hit rate 15% among 420,000; further: nearly all actives have a fitted effect of over 55% in size
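Growth kinetics read by CellTiter-Glo luminescence after ≥48 hr at 37 °C. Cells: DT40 Tdp1-/- stably carrying human TDP1, 400 per well, compound exposure in the absence of CPT (DMSO vehicle).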
An asterisk follows results filed as active; i = inactive; ? = inconclusive; . = no result shown; [ ] = remark or other dose. Rows were chosen to be rich in hits. Some 19% of all compounds tested hit in one or more screens of this group. The call rests on the fitted dose curve; in most records, active means well fitted curve in the direction sought with a large enough effect; inconclusive means small, poorly fitted or top-dose-only effect, or another doubt; inactive means no such curve, though single readings can be large; an effect the other way counts as inactive or inconclusive. Unless noted, on the % scale 0 is the no-effect control and ±100 the full control effect; potency means the concentration at half of the fitted maximal effect.

SMILES	DT40 TDP1 CPT	KB-V1 cytotox	KB-3-1 cytotox	HT1080NT lethal	HT1080 IDH1KD tx	DT40 TDP1 no CPT
COc1ccc(C)cc1NC(=O)CCS(=O)(=O)c1ccc2c(c1)oc(=O)n2C	-1.5%	?	i	10.5%	19.0%	0.9%
CCCSc1nc(=S)n(Cc2ccccc2)c(C)c1C(C)=O	-19.5%	i	i	-8.2%	-9.1%	23.1µM*
O=C(COC(=O)C1C2CC3OC(=O)C1C3C2)Nc1ccc(Cl)cc1 (configuration not stated)	-4.5%	i	i	0.0%	12.0%	-10.8%
O=S(=O)(NCCc1csc2nc(-c3ccc(F)cc3)nn12)c1ccc(Oc2ccccc2)cc1	14.6µM*	.	.	.	.	20.6µM*
COc1cccc(Cn2c(CNS(=O)(=O)c3ccc(F)c(Cl)c3)nc3cccnc32)c1	?	.	.	.	.	10.3µM*
NS(=O)(=O)c1ccc(CCNC(=O)c2cc(-c3cc(Cl)ccc3O)n[nH]2)cc1	?	i	i	-23.4%	?	?
Cc1ccccc1Cc1nc2cccnc2n1C1CCN(C(=O)CC2NC(=O)c3ccccc32)CC1 (configuration not stated)	-5.2%[9.04 µM]	.	.	.	.	?
Cc1ccccc1CN1C(=O)c2ccccc2Sc2ccc(C(=O)O)cc21	-5.6%	i	i	6.6%	-5.3%	-0.7%
COc1cccc(CNCc2ccccn2)c1OC	-21.6%	i	i	-4.8%	2.9%[9.24 µM]	18.4µM*
NNC(=O)c1cc(-c2ccc(N)cc2)nc2ccc(Br)cc12	?	i	i	7.9%	-13.6%	14.6µM*
O=C(N/N=C/c1cccs1)c1cccc2cc[nH]c12	?	20.6µM*	i	?	15.8µM*	?
CC(C)CNC(=O)c1cccc(NC(=O)C(C)C)c1	-9.7%	i	i	-0.7%	1.6%	-7.6%
Cc1ccc(NC(=O)CN2C(=O)c3cccnc3Oc3ccc(Cl)cc32)cc1	20.6µM*	i	i	.	.	29.1µM*
Cc1cccc(N(Cc2ccccc2)C(=O)c2cccc(S(=O)(=O)N3CC(C)OC(C)C3)c2)c1 (configuration not stated)	11.6µM*	?	i	-11.9%	?	10.3µM*
Cn1nnnc1SCCNCc1ccccc1OCc1ccc(Cl)cc1	?	i	i	?	?	16.4µM*
CCN(CC)C(=O)n1cnc(-c2ccccc2)c1-c1ccccc1	?	20.6µM*	i	12.0%	11.0%	?
Cc1ccc(C(=O)NNCC(=O)Nc2ccc(Cl)cc2F)cc1	-2.4%	i	i	-2.4%	-2.7%	-29.0%
C=C(C)Cn1c(-c2ccc(OC)cc2)nc2ccccc21	13µM*	i	i	-2.9%	-11.0%	14.6µM*
COCCCNC(=S)N/N=C/c1cccc(OC)c1O	0.82µM*	?	i	?	?	0.651µM*
O=C(CSc1nnnn1-c1ccc(F)cc1)c1ccc(O)c(O)c1	18.4µM*	i	i	-4.7%	-29.9%	?
O=C(CCl)Nc1ccc(N=Nc2ccccc2)cc1	2.91µM*	i	i	?	-3.2%	?
CCC(=O)N1c2ccccc2CC1C(=O)NCCc1ccccc1 (configuration not stated)	-12.8%	i	i	.	.	8.0%
COc1cc2c(cc1NC(=O)COCC(=O)O)oc1ccccc12	13.4%	i	i	16.2%	14.8%	2.0%
O=C(CNC(=O)c1ccccc1O)N/N=C/c1cc(Br)ccc1OC(=O)/C=C/c1ccco1	7.31µM*	?	?	?	?	4.61µM*
C#CCOCCOCCOCCNc1nc(N2CCN(C(=O)CCCCCCCCCCNC(=O)Cn3cc(C[C@@H](C)O)nn3)CC2)nc(N2CCN(C(=O)CCCCCCCCCCNC(=O)[C@@H]([C@H](C)O)n3cc(C)nn3)CC2)n1	7.31µM*	i	?	18.4µM*	20.6µM*	7.31µM*
SMILES	DT40 TDP1 CPT	KB-V1 cytotox	KB-3-1 cytotox	HT1080NT lethal	HT1080 IDH1KD tx	DT40 TDP1 no CPT
CC(C)c1ccc(O)c(NC(=O)c2ncn[nH]2)c1	-26.4%	i	i	-1.0%	8.4%	-23.6%
Cc1c(Br)c([N+](=O)[O-])nn1C(C)C(=O)N1CCCc2ccccc21 (configuration not stated)	?	?	i	-2.7%	-7.7%	16.4µM*
COC(=O)c1cc2ccccn2c2c(C(=O)OC)c(C(=O)OC)cc1-2	-27.9%	i	i	4.8%	4.0%	?
CSc1nnc(SCC(=O)Nc2ccc3[nH]c(=O)[nH]c3c2)s1	-8.2%	?	i	1.6%	-1.9%	22.1%
CCCOc1ccc(C(=O)NNC(=S)NC(C)=O)cc1	2.59µM*	i	16.4µM*	7.08µM*	7.08µM*	3.26µM*
CC(/C=N/NC(=O)c1ccncc1)=C\c1ccccc1	1.1%	i	i	-1.0%	?	-5.8%
C=CCNc1nc(-c2sc(NC(=O)CC)nc2C)cs1	?	?	?	-33.0%	?	?
NC(=O)C1=C[C@H](c2ccc(C(F)(F)F)cc2)C[C@H](OCc2ccc(CO)cc2)O1	-24.8%	i	i	3.1%	6.0%	?
S=C(NCCc1ccccc1)N1CCN(C23CC4CC(CC(C4)C2)C3)CC1	10.3µM*	?	i	-3.4%	-1.1%	8.2µM*
Cc1nnc(SC(C)C(=O)NC2CCCCC2)s1 (configuration not stated)	12.1%	i	i	-2.7%	9.3%	-1.3%
COc1ccccc1CNC(=O)c1cc2c(s1)-c1ccccc1OC2	?	?	i	.	.	?
COc1ccc(CCNC(=O)C(NS(=O)(=O)c2cccc3nsnc23)C(C)C)cc1OC (configuration not stated)	-12.2%	i	i	10.4%	14.5%	4.9%
CC(C)c1ccc(NC(=O)CCc2ccccc2)cc1	?	7.31µM*	?	?	5.8µM*	?
CN(C)c1ccc(CNC(=O)CCCN2C(=O)c3cccnc3Oc3ccc(Cl)cc32)cc1	18.4µM*	i	i	.	.	?
COc1ccc(N(C(=O)c2ccc(Br)o2)C2C=CS(=O)(=O)C2)c(OC)c1 (configuration not stated)	?	i	i	-3.6%	6.7%	18.4µM*

Screening results: PubChem, National Center for Advancing Translational Sciences (NCATS)
